Screening data as filed in PubChem BioAssay.
Shiga toxin inh = Shiga toxin inhibition | Vero cells, Shiga toxin protein synthesis inhibition reporter | inhibition, % at 38.7 µM | 9.2% of 290,000 active; in the data active = inhibition mostly above about 28%, no sharp cut-off; inactive = mostly below about 43%
CHX counter = counter-screen for Shiga toxin inhibitors: cycloheximide protein synthesis inhibition | cell reporter, cycloheximide protein synthesis inhibition counterscreen | max response, % | 12% of 300,000 active; in the data active = max response mostly above about 13%, no sharp cut-off; inactive = mostly below about 14%; also: read at 38.3 µM for the half of the compounds with a filed dose
SARS PLpro yeast = SARS-CoV PLP inhibition in yeast; S. cerevisiae expressing SARS-CoV PLpro, growth rescue; Potency, µM (highest dose often 32.9 µM), usual class: activators; 0.19% of 330,000 active; AID 485353; also: nearly all actives have a fitted effect of over 55% in size
Pf growth 96h = P. falciparum growth inhibition at 96 hour, primary screen for plastid delayed-death inhibitors | P. falciparum luciferase reporter growth, 96 h | 6.9% of 320,000 active | Potency, µM (titrated, usually from 28.7 µM), hits mostly inhibitors | AID 504834; active = well fitted inhibition curve with a large enough effect; inconclusive = small, poorly fitted or top-dose-only effect, or another doubt; inactive = no such curve, though single readings can be large or run the other way
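Cell-based qHTS: luciferase-tagged P. falciparum in erythrocytes (2% hematocrit, 0.05% parasitemia final) incubated with compounds for 96 hours, 37 C, 5% CO2; luciferase detection reagent then added and luminescence measured.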
NS1 inh = blocks influenza NS1 protein function | Potency, µM (titrated, usually from 46.1 µM) | 0.4% of 270,000 active | AID 2326; also: actives are rising curves; nearly all actives have a fitted effect of over 50% in size
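Read-out: OD600 growth recovery of NS1-expressing budding yeast. Cells grown overnight at 30C in -URA glucose medium, washed, resuspended and diluted 1:100 in 2% galactose assay medium, pH 6.0. Same strain lacking NS1 served as positive control.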
Pf growth 48h = inhibits P. falciparum growth in the first generation, 48 h; P. falciparum luciferase growth in erythrocytes, 48 h; Potency, µM (highest dose often 28.7 µM), most hits filed as inhibitors; 5.9% of 310,000 active; AID 504832; active = well fitted inhibition curve with a large enough effect; inconclusive = small, poorly fitted or top-dose-only effect, or another doubt; inactive = no such curve, though single readings can be large or run the other way
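Here the parasites carry a stable luciferase gene and grow inside erythrocytes in Albumax-based RPMI medium with compound for one erythrocytic cycle. Activity is scored as loss of luminescent signal.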
Hits are given with their value; - = inactive; ? = inconclusive; . = no result given. Compounds with a hit are over-represented: about 21% of the library has one in this group of screens. Unless noted, calls follow the shape of the full dose curve.

SMILES	Shiga toxin inh	CHX counter	SARS PLpro yeast	Pf growth 96h	NS1 inh	Pf growth 48h
O=C(Nc1cccc(C(=O)N2CCOCC2)c1)c1ccccc1	-	-	-	5.2µM	-	-
Cc1cc(CN2CCN(CC(=O)Nc3cc(C(F)(F)F)ccc3-n3cncn3)CC2)no1	.	.	-	4.15µM	.	10.4µM
CC1=NN(c2nc3ccccc3[nH]2)C(=O)/C1=C/N(C)C	-	-	-	?	.	-
COc1ccc(C(C(=O)NC(C)(C)C)N(C(=O)Cn2nnc3ccccc32)c2cccc(C(C)=O)c2)cc1O (configuration not stated)	-	-	-	-	-	-
CC(=O)c1c(C)[nH]c(C(=O)OCC(=O)N2CC(C)OC(C)C2)c1C (configuration not stated)	.	.	-	-	.	-
COc1cccc(-c2cc(C(=O)NCc3cccs3)no2)c1	104	61	-	?	-	-
CCCCNC(=O)CSc1cc(=O)n(C)c2ccccc12	-	-	-	0.208µM	-	-
Cc1[nH]nc2c1C(c1ccc(F)cc1)C(C#N)=C(N)O2 (configuration not stated)	-	-	-	?	-	-
O=C(CCc1ccccn1)N1CCCC(N2CCN(c3cccc(C(F)(F)F)c3)CC2)C1 (configuration not stated)	-	-	-	?	-	?
COC(=O)c1ccccc1NC(=O)CSc1nnnn1CC(=O)O	-	-	-	?	-	-
CCN=C=NCCCN(C)C	.	.	.	.	-	.
Cc1ccc(C(=O)Nc2ncccc2S(=O)(=O)c2ccccc2)cc1	66.3	12.0	-	-	-	-
COc1ccc(Nc2cc(C)nc3ccc(OC)cc23)cc1	-	-	-	-	-	?
COc1ccc(NC(=O)Cc2c(F)cccc2Cl)cc1	62	31	-	-	-	-
COc1ccc(/C=C2\SC(=S)N(CC3CCCO3)C2=O)cc1 (configuration not stated)	-	20	-	-	-	-
O=C(c1ccc2c(c1)OCO2)N1CCCCC1	-	-	.	.	.	.
Cc1cc(C(=O)OCC(=O)N(C)c2c(N)n(Cc3ccccc3)c(=O)[nH]c2=O)c(C)n1-c1ccccc1	.	.	-	?	.	?
CCOC(=O)N1CCN(Cc2nc3c(c(=O)n(C)c(=O)n3C)n2Cc2cccc3ccccc23)CC1	-	-	-	8.28µM	-	11.7µM
COCCCn1c(=O)c2sccc2n2c(CCCC(=O)N3CCN(c4ccccn4)CC3)nnc12	-	-	-	-	-	?
C[C@H](CO)N1C[C@H](C)[C@@H](CN(C)C(=O)Nc2ccc3c(c2)OCO3)Oc2ccc(NC(=O)NC3CCCCC3)cc2C1=O	.	.	-	.	.	.
O=C(CN1CCOCC1)Nc1nc(-c2ccccc2)cs1	-	-	-	-	-	.
Cc1ccc(C(C)C)c(OCc2nn(CC(=O)c3ccc(OC(F)F)cc3)c3[n+]2CCCCC3)c1	-	-	-	?	-	1.85µM
CC(=O)N1CC(C)Sc2ccc(S(=O)(=O)NC(C)c3ccccc3)cc21 (configuration not stated)	-	-	-	13µM	-	-
COc1ccc(CCCc2nnc(SCC(=O)Nc3nc(C)cs3)n2C)cc1C	-	-	-	.	-	13µM
Nc1nc(CSc2n[nH]c(-c3ccccc3)n2)nc(Nc2ccccc2)n1	-	-	-	?	-	-
SMILES	Shiga toxin inh	CHX counter	SARS PLpro yeast	Pf growth 96h	NS1 inh	Pf growth 48h
CCOc1ccccc1NC(=O)CN1C(=O)C(=O)N(Cc2ccco2)C1=O	-	-	-	-	.	12µM
Cc1cc(C)cc(N2C(N)=NC(N)=NC2c2cccc(Cl)c2)c1 (configuration not stated)	-	-	-	-	-	1.2µM
CC(OCC(O)CN(C)Cc1nc2ccccc2c(=O)[nH]1)c1ccc(Cl)cc1 (configuration not stated)	-	-	-	?	-	?
O=C(O)c1ccc(COc2ccc3c(c2)CCC3)cc1	54	25	-	-	-	-
CCSCc1nnc(SCC(=O)Nc2cccc(SC)c2)n1C	-	-	-	?	-	-
Cc1cc(Cl)ccc1N(CC(=O)NCc1ccc2c(c1)OCO2)S(C)(=O)=O	-	-	-	-	-	-
Cc1coc2c(C)c3oc(=O)c(CCC(=O)N[C@@H](C)C(=O)N[C@@H](Cc4ccccc4)C(=O)O)c(C)c3cc12	-	-	-	?	-	-
CN(C)C(=O)Oc1ccc(C(=O)c2ccccc2)cc1	42	40	-	.	-	-
COc1ccccc1N(CC(=O)Nc1cc(C)on1)S(=O)(=O)c1cccc(C(F)(F)F)c1	.	.	-	?	.	13µM
O=C(N/N=C/c1ccc(Br)s1)Nc1ccccc1	-	45.7	-	-	.	-
C[C@H](CO)N1C[C@H](C)[C@@H](CN(C)Cc2ccc(Cl)c(Cl)c2)Oc2c(NS(=O)(=O)c3ccc(F)cc3)cccc2C1=O	.	.	-	.	.	.
CC(C)NC(=O)CSc1nnc(-c2ccc(F)cc2)c2ccccc12	-	-	-	-	.	?
O=C(CNc1ccccc1)c1ccc([N+](=O)[O-])cc1	-	-	-	?	-	-
Cc1ccc2cc(CN(Cc3ccco3)C(=S)NCC3CCCO3)c(=O)[nH]c2c1 (configuration not stated)	-	-	-	3.7µM	-	-
O=C(CC1C(=O)NCCN1CC(c1ccccc1)c1ccccc1)NC1CC1 (configuration not stated)	-	-	-	-	-	?
CC(=O)Oc1cc(OC(C)=O)c2c(=O)c(-c3ccc4c(c3)OCCCO4)c(C)oc2c1	-	8.3	-	-	-	-
C=CCOc1ccc(/C=N/Nc2ccccn2)cc1OC	101	57	-	-	.	-
COCC(=O)N1CCC(Oc2ccc(C(=O)NCCCC3CCCC3)cc2)CC1	-	-	-	7.4µM	-	-
Cc1ccc(C(=O)N2CCC(C)CC2)cc1NC1=NC2CS(=O)(=O)CC2S1 (configuration not stated)	-	-	-	-	-	-
COc1ccc(Nc2ncnc3c2c(C)c(C)n3CCO)cc1	72.5	47.5	-	-	-	-
Cc1cc(C)c2nc3c(c([C@H](O)C4CCCCN4)c2c1)CC/C3=C/c1ccc(Cl)cc1 (some centres not stated)	.	.	.	.	-	.
O=C1c2ccccc2C(=Nc2ccccc2)C1c1cccc(Br)c1 (configuration not stated)	-	-	-	4.15µM	-	?
O=C(N/N=C/c1ccc(Br)s1)c1cccs1	79.6	48.4	-	-	-	?
Cc1cc(Cl)c(S(N)(=O)=O)cc1OCC(=O)NC1CCCCC1	-	-	-	-	-	-
COc1cc(CN(CCN(C)C)Cc2ccccc2)ccc1OCc1ccccc1	-	-	-	?	-	?
SMILES	Shiga toxin inh	CHX counter	SARS PLpro yeast	Pf growth 96h	NS1 inh	Pf growth 48h
CCOC(=O)c1ccc(N2C(=O)C3CC=CCC3C2=O)cc1 (configuration not stated)	-	18.7	-	-	-	-
CNCC(O)Cn1c2c(c3ccccc31)CCCC2 (configuration not stated)	-	-	-	-	-	10µM
Cc1ncoc1C(=O)N1CCCC(C(=O)c2cccc(C(F)(F)F)c2)C1 (configuration not stated)	-	-	-	?	-	-
CCOc1cccc(CNCCO)c1OCc1ccc(Cl)cc1Cl	-	-	-	?	-	?
O=C(O)c1cc(=O)c2c3nc4ccccc4oc-3cc(=O)c2[nH]1	.	.	.	-	.	?
O=C(Nc1ccccc1)c1ccn[nH]1	94	38	-	?	-	-
